RORg inh: ROR gamma (mouse) transcription inhibition; P51450; Drosophila S2 Gal4-RORgamma UAS-luciferase reporter, 20 h; Potency, µM (top dose mostly 53.6 µM), inactives show at the top dose activity change, negative = inhibition, usual class: inhibitors; actives 5.4% (n = 310,000); also: potency is read from the fitted curve at half-maximal effect; nearly all actives have a fitted effect of over 60% in size
Target sequence (P51450 whole entry, looked up, the tested form may be a part): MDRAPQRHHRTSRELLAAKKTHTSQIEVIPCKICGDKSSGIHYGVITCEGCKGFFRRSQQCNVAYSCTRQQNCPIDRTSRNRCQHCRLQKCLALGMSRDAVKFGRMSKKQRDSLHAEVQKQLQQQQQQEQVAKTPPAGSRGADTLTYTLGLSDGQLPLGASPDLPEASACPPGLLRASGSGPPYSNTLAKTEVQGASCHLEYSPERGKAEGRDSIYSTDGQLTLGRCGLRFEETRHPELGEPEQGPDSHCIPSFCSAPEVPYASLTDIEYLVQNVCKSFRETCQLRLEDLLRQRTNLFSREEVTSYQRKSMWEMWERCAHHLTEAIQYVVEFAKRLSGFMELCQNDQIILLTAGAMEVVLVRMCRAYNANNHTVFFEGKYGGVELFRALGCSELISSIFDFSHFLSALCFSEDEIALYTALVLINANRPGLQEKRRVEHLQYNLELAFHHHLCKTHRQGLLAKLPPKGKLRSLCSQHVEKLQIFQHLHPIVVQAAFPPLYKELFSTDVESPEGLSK
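Drosophila S2 cells stably expressing Gal4-DBD/mouse RORγ fusion under metallothionein promoter plus UAS-luciferase; compound 1 h, then 700 uM CuSO4 induction for 20 h at ambient temperature; inhibition read as reduced luminescence.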
IL1B secr inh: inflammasome signaling inhibition, IL-1 beta readout | THP-1 LPS/ATP IL-1B secretion, AlphaLISA, 16 h; stronger effect = lower value | activity change, % at 57.5 µM | actives 4.7% (n = 360,000) | AID 743279; in the data active = activity change below about -50%; inconclusive = mostly about -30% to -49%
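THP-1 cells pretreated 1 hr with compounds (up to 57.5 uM final), then stimulated with LPS (250 ng/mL final) plus ATP (1.25 mM final); secreted IL-1B measured by AlphaLISA after 16 hr, decreased signal indicating inhibition.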
LDHA inh: inhibitors of human lactate dehydrogenase A; actives 0.15% (n = 480,000); AID 1347041; purified LDHA, NADH/diaphorase-resazurin fluorescence; stronger effect = lower value; activity change, % (values are at about 110 or 230 µM); P00338; in the data active = activity change below about -30%; inconclusive = mostly about -25% to -30%;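 also: plate controls were DMSO wells for no effect and wells without enzyme for full effect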
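Enzyme activity of human lactate dehydrogenase 5 (2 nM; 0.06 mM NADH, 0.2 mM pyruvate, 5 min, RT) is measured via a resazurin/diaphorase fluorescence readout of residual NADH.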
DT40 TDP1 CPT: growth inhibition of DT40 Tdp1-/-;hTDP1 cells with camptothecin (screen for TDP1 inhibitors); chicken DT40 Tdp1-/-;hTDP1 cells + 20 nM CPT, ATP luminescence, 48 h; Potency, µM (highest dose often 46.2 µM), for inactives: at the highest dose activity change, negative = growth inhibition, usual class: inhibitors; actives 12% (n = 420,000); also: potency is read from the fitted curve at half-maximal effect; nearly all actives have a fitted effect of over 55% in size
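Chicken DT40 Tdp1-/- cells complemented with human TDP1, 400 cells/well, exposed to compounds plus 20 nM camptothecin for at least 48 h at 37 C; viability read as ATP content by CellTiter-Glo luminescence.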
DT40 TDP1 no CPT: qHTS for Inhibitors of human tyrosyl-DNA phosphodiesterase 1 (TDP1): qHTS in cells in absence of CPT | actives 15% (n = 420,000) | Potency, µM (top dose mostly 46.2 µM), inactives show top-dose activity change, negative = growth inhibition, most hits filed as inhibitors | DT40 Tdp1-/- hTDP1 cells, no CPT, ATP luminescence, 48 h | AID 686978, 2013; also: potency is read from the fitted curve at half-maximal effect; nearly all actives have a fitted effect of over 55% in size
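Chicken DT40 Tdp1-/- cells stably complemented with human TDP1 were seeded at 400 cells/well with DMSO in place of 20 nM camptothecin. After compound pinning, cells grew at least 48 hr at 37 °C; viability read by CellTiter-Glo luminescence.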
Gal4-VP16 FLuc: Gal4-VP16 reporter inhibition counter-screen; Drosophila S2 Gal4-VP16 UAS-luciferase, luminescence, 20 h; Potency, µM (top dose mostly 53.6 µM), inactives show at the top dose activity, negative = inhibition, hits mostly inhibitors; actives 3.5% (n = 310,000); AID 2546;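 also: Gal4-VP16 expression switched on by copper sulfate through the metallothionein promoter; potency is read from the fitted curve at half-maximal effect; nearly all actives have a fitted effect of over 50% in size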
* = called active by the depositor; ? = inconclusive; nt = no result shown; [ ] = dose if it differs, or a comment. Hits are enriched below; roughly 18% of the tested compounds scored in any of these assays. Unless noted, calls follow the shape of the dose curve; as a rule, active = well fitted curve in the direction sought with a large enough effect; inconclusive = small, poorly fitted or top-dose-only effect, or another doubt; inactive = no such curve, though single readings can be large; an effect the other way counts as inactive or inconclusive. Unless noted, % is scaled to controls: 0 for no effect and ±100 for the full control effect.

SMILES	RORg inh	IL1B secr inh	LDHA inh	DT40 TDP1 CPT	DT40 TDP1 no CPT	Gal4-VP16 FLuc
CCCCC#Cc1cncc(C(=O)NN)c1	7.9µM*	82	-11	8%	-2%	7.9µM*
Cc1ccc(C(=O)OCC(=O)NC(C)c2ccccc2)s1 (stereo not given)	nt	-12	-6	1%	-20%	nt
CCn1c(=O)cc(OCC(=O)O)c2ccccc21	1%	22	-6	4%	3%	2%
CC(=O)c1cccc(NS(=O)(=O)c2cc(-c3nc(-c4ccccc4)no3)sc2C)c1	nt	nt	7	nt	nt	nt
O=C(NCc1ccco1)C1CC(c2ccccc2C(F)(F)F)=NO1 (stereo not given)	1%	17	-1	?	?	22%
C[C@@H]1CC[C@H](Cc2ccc(-n3cccc3)cc2)N1C(=O)OC(C)(C)C	nt	1	4	?	18µM*	nt
Fc1cccc(Nc2ncnc3c2cnn3-c2ccccc2)c1	?	-10	-11	?	16µM*	12%
Cc1ccc(C)c(N=C/C(C(=O)C(F)(F)F)=C(\O)c2cccs2)c1	nt	nt	8	nt	nt	nt
CC(C)c1cccc(-c2csc(C(C)(O)c3ccncc3)n2)c1 (stereo not given)	nt	10	-3	12µM*	13µM*	nt
O=C(CC1(O)C(=O)N(C/C=C/c2ccccc2)c2ccccc21)c1ccc2c(c1)OCO2 (stereo not given)	nt	nt	11	nt	nt	nt
CS(=O)(=O)Nc1cccc(NC(=O)C2Cc3c(-c4cccc(C(N)=O)c4)ccnc3O2)c1 (stereo not given)	nt	-10	-5	-14%	-3%	nt
C=CCc1ccccc1OCC(O)CNC (stereo not given)	0%	23	-1	4%	-25%	-3%
COCCNC(=O)C1(C)Cc2c(-c3cccc(C(F)(F)F)c3)ccnc2O1 (stereo not given)	nt	74	-1	9.2µM*	9.2µM*	nt
CC1=CC(C)(C)N(C(=O)CCl)c2cc(C)ccc21	-17%	-28	-5	-23%	-24%	-9%
CN(C)CCCNC(=O)c1cc(-c2ccc(-c3ccccc3)cc2)nc2ccccc12	nt	nt	-1	nt	nt	nt
CCc1ccccc1Nc1cc(C(=O)NCc2ccc(C)cc2)c2ccccc2n1	nt	nt	0	21µM*	?	nt
COc1cccc(C2CCCN2Cc2cc(=O)oc3c(C)c(O)ccc23)c1 (stereo not given)	nt	nt	-7	nt	nt	nt
O=C(c1cccc(-c2nnc(-c3ccccc3)o2)c1)N1CCCCC1	20%	0	-7	?	15µM*	0%
N#Cc1c(SCC(=O)Nc2ccc(Cl)cc2Cl)nc(N2CCOCC2)c2c1CCCC2	nt	nt	10	nt	nt	nt
CC12CCC=CC1C(c1cccc(Br)c1)N(Cc1ccccc1)C2=O (stereo not given)	?	nt	nt	nt	nt	13µM*
O=C(N/N=C/C1CC=CCC1)c1ccc(O)cc1O (stereo not given)	1.1µM*	17	4	11%	10%	2.8µM*
c1ccc2[nH]c(CSc3nc4ccccc4o3)nc2c1	2µM*	-12	-10	?	?	?
Cc1ccc(S(=O)(=O)N2CC3(O)CN(C(=O)OC(C)C)N(C(=O)OC(C)C)CC3(OC(=O)NCc3ccccc3)C2)cc1 (stereo not given)	nt	-24	4	?	21µM*	nt
CCCCCCOc1ccc(/C=C(/C#N)c2ccccn2)cc1	nt	nt	5	nt	nt	nt
CC(C)c1ccccc1NC(=O)COC(=O)Cc1c[nH]c2ccccc12	-8%	0	-9	0.082µM*	-10%	-2%
SMILES	RORg inh	IL1B secr inh	LDHA inh	DT40 TDP1 CPT	DT40 TDP1 no CPT	Gal4-VP16 FLuc
CC(Cc1ccco1)NC(=O)CCc1nc(C(C)(C)C)no1 (stereo not given)	nt	nt	-7	nt	nt	nt
Cc1cc2c(cc1C)NC(CC(=O)Nc1ccccc1SC(F)(F)F)C(=O)N2 (stereo not given)	nt	nt	0	?	16µM*	nt
CCN1CCCC1CNC(=O)C(=O)Nc1cccc2[nH]ccc12 (stereo not given)	nt	nt	-1	nt	nt	nt
COc1ccc(NC(=O)c2c(NC(=O)CNCC(C)C)sc3c2CCC3)c(OC)c1	0%	0	-1	4.1µM*	6.5µM*	-4%
CCOc1ccc(S(=O)(=O)N2CCCCC2)cc1NC(=O)c1ccccc1	nt	-1	0	-4%	?	nt
O=C(Cc1ccc([N+](=O)[O-])cc1)N1N=C(C2CC2)CC1(O)C(F)(F)F (stereo not given)	16µM*	26	-1	26µM*	?	?
COc1ccc(-c2nc(SCC(=O)NC3CCCC3)c(-c3ccc(OC)cc3)[nH]2)cc1	8%	-11	0	?	16µM*	-2%
O=C(CSC1=NCCS1)NCc1ccco1	23%	27	-6	13µM*	12µM*	0%
CCCC(=O)Nc1nnc(Cc2c[nH]c3ccccc23)s1	nt	nt	-10	nt	nt	nt
Cc1cc(C)nc(N/N=C/c2cccc3ccccc23)n1	-39%[10 µM]	32	0	?	?	-74%
CCOc1ccccc1Oc1coc2cc(OCC(=O)OC(C)(C)C)ccc2c1=O	nt	nt	9	nt	nt	nt
COc1ccccc1C(=O)Nc1nc2cc3c(cc2s1)OCCO3	?	9	-4	5.8µM*	5.8µM*	?
CC1CN(S(=O)(=O)c2cc(C(=O)N(CCc3ccccc3)Cc3ccccc3)ccc2Cl)CC(C)O1 (stereo not given)	nt	-4	-3	12µM*	10µM*	nt
Cc1ccc(CNC(=O)CO/N=C/c2ccc(C(C)(C)C)cc2)cc1	-7%[10 µM]	-2	-1	?	?	7.9µM*
Cc1cc(C)c2cc(C(=O)N3CCC(N4CCCCC4)CC3)[nH]c2c1	-1%	-11	0	-16%	-1%	4%
O=C(NC1(Cc2ccccc2)CCN(Cc2ccc(-c3ccccc3)cc2)C1=O)c1ccccc1 (stereo not given)	nt	-10	-5	21µM*	23µM*	nt
CC(=O)Nc1ccc(C(=O)N(CCc2ccccc2)Cc2ccccc2)s1	nt	nt	-2	nt	nt	nt
COc1ccc2nc(-c3ccc(N)cc3)[nH]c2c1	7.9µM*	?	2	?	?	10µM*
OCC1(CCOc2ccccc2)CCN(Cc2cc(Cl)ccc2O)CC1	-17%	?	5	?	-28%	-7%
Cc1ccccc1C(=O)NC(=S)NC1CCSC1=O (stereo not given)	11µM*	-5	-9	20%	-19%	-19%
c1cncc(-c2nnc(SCc3nc4ccccc4[nH]3)o2)c1	?	10	-6	-14%	-17%	13%
CCOc1ccccc1NC(=S)N1CCCCCC1	14µM*	19	-5	?	?	?
c1ccc(-c2noc(C3CCCCC3)n2)nc1	3.5µM*	-4	-4	-13%	-18%	-27%
CCOc1ccccc1N(CC(=O)OC)S(=O)(=O)c1ccccc1	10%	27	-10	-5%	-26%	1%

Compound activity from PubChem BioAssay.
